# Measurements as given in PubChem BioAssay.
# Active and inactive are the calls of the source. Unless noted, no rule for the calls is given here.
# Legend:
# [1] = compound effects on lung adenocarcinoma cell viability – A549, calcein-AM fluorescence, 48 h, basal, profiling panel (AID 1162); settings: higher = more signal; also: test concentration not given here
# [2] = compound effects on differentiated 3T3-L1 adipocyte viability – cell-based, 3T3-L1 adipocytes, calcein-AM fluorescence, 48 h, basal, profiling panel (AID 1163); settings: 3T3-L1 adipocytes viability, higher = more signal; also: test concentration not given here
# [3] = compound effects on hepatocellular carcinoma cell viability – HepG2, calcein-AM fluorescence, 48 h, basal, profiling panel (AID 1164); settings: higher = more signal; also: test concentration not given here
# [4] = compound effects on multiple myeloma cell viability – MM1S, calcein-AM fluorescence, 48 h, basal, profiling panel (AID 1165); settings: higher = more signal;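 also: viability of MM1S multiple myeloma cells under basal unstimulated conditions; test concentration not given here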
# [5] = calcein-AM signal in unstimulated myeloma cells – cell-based, calcein-AM fluorescence, 48 h, PK04 Diversity Set, profiling panel (AID 1166); settings: RPMI8226 myeloma viability, higher = more signal;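 also: cells grown under basal conditions without added stimulus; test concentration not given here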
# [6] = JC-1 mitochondrial signal, unstimulated HepG2 cells – cell-based, JC-1 fluorescence, 24 h, 100 nL compound, profiling panel (AID 1167); settings: HepG2 mitochondrial potential, higher = more signal; also: test concentration not given here
# [7] = JC-1 mitochondrial signal, unstimulated adipocytes – cell-based, JC-1 fluorescence, 3T3-L1 adipocytes, 24 h, 100 nL compound, profiling panel (AID 1168); settings: JC-1 mitochondrial fluorescence, higher = more signal, called active from +8 up or from −8 down; also: test concentration not given here
# [8] = JC-1 mitochondrial signal, unstimulated myeloma cells – cell-based, JC-1 fluorescence, RPMI8226, 24 h, 100 nL compound, profiling panel (AID 1169); settings: JC-1 mitochondrial potential fluorescence, higher = more signal; also: test concentration not given here
# [9] = JC-1 mitochondrial signal, unstimulated MM1S myeloma – cell-based, JC-1 fluorescence, 24 h, 100 nL compound, profiling panel (AID 1170); settings: MM1S mitochondrial potential, higher = more signal; also: test concentration not given here
# [10] = resazurin metabolic signal in A549 cells – cell-based, resazurin fluorescence, 24 h, PK04 Diversity Set, profiling panel (AID 1171); settings: A549 viability, higher = more signal, called active from +8 up or from −8 down; also: test concentration not given here
# [11] = resazurin metabolic signal in HepG2 cells – cell-based, resazurin fluorescence, 24 h, PK04 Diversity Set, profiling panel (AID 1172); settings: HepG2 viability, higher = more signal; also: test concentration not given here
# [12] = budding yeast growth changes without added modifier – OD600, strain BY4716, 24 h, basal condition, primary screen (AID 1173); settings: S. cerevisiae BY4716 growth, OD600, 24 h; higher = more signal, called active from +8 up or from −8 down
# [13] = viability profiling in MM1S myeloma cells – cell-based, resazurin fluorescence, basal, 24 h, PK04 Diversity Set, profiling panel (AID 1174); settings: higher = more signal, called active from +8 up or from −8 down; also: test concentration not given here
# [14] = target: Dihydroorotate dehydrogenase (quinone), mitochondrial (Plasmodium falciparum (isolate 3D7)) (UniProt Q08210); assay: inhibition of P. falciparum DHODH – biochemical, C-terminal His tag, absorbance 600 nm, primary screen (AID 1175); settings: PfDHODH enzyme, DCIP absorbance 600 nm; higher = more signal, called active from +8 up or from −8 down;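 also: recombinant parasite enzyme with a five histidine tag at its C terminus; test concentration not given here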
# Sequence of Dihydroorotate dehydrogenase (quinone), mitochondrial (Plasmodium falciparum (isolate 3D7)) (Q08210 whole entry, looked up): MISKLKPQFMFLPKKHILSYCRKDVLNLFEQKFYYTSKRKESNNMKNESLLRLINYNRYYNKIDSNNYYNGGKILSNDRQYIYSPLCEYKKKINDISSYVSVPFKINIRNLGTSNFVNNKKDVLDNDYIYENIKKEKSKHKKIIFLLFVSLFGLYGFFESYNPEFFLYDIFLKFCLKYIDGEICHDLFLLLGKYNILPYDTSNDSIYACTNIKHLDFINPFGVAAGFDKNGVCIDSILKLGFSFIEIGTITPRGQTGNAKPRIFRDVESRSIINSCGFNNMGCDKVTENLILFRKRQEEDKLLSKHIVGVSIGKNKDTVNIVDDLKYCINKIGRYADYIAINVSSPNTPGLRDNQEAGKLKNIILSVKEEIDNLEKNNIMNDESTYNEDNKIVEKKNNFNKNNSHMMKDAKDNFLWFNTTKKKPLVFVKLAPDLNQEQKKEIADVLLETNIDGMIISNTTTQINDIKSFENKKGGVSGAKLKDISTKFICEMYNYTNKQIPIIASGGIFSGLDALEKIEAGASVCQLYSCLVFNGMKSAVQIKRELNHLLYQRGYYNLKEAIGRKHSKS
# [15] = inhibition of PAO1 biofilm formation – strain PAO1, LB-PBS medium, absorbance 600 nm, primary screen (AID 1176); also: test concentration not given here; settings: P. aeruginosa PAO1 growth/biofilm, A600, 12 h; higher = more signal
# [16] = growth modulation of vineyard yeast isolate – strain RM11-1a, OD600, basal, 24 h, primary screen (AID 1177);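 also: cultures grown under basal conditions with no added stressor; test concentration not given here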; settings: S. cerevisiae RM11-1a growth, OD600, 24 h; higher = more signal, called active from +8 up or from −8 down
# [17] = growth of efflux-deficient E. coli DRC39 – strain DRC39, OD650, 24 h, E. coli filamentation inducers, primary screen (AID 1178);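 also: growth measured as culture turbidity by optical density at 650 nm; test concentration not given here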; settings: E. coli DRC39 acrAB, higher = more signal, called active from +8 up or from −8 down
# [18] = growth of efflux-deficient E. coli DRC39 – strain DRC39, OD650, 48 h, E. coli filamentation inducers, primary screen (AID 1179);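 also: screen aims at cell division blockers that make cells filament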; settings: E. coli DRC39 delta-acrAB growth, higher = more signal, called active from +8 up or from −8 down
# [19] = viability profiling in RPMI8226 myeloma cells – cell-based, resazurin fluorescence, basal, 24 h, PK04 Diversity Set, profiling panel (AID 1180); settings: higher = more signal;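 also: RPMI8826 multiple myeloma cell line at 5000 cells per well; test concentration not given here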
# [20] = target: E3 ubiquitin-protein ligase XIAP (Homo sapiens) (UniProt P98170); assay: small molecules binding XIAP protein – biophysical, small-molecule microarray, fluorescence 635 nm, primary screen (AID 1181); settings: higher = more signal;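 also: score merges 667 nm emission and signal to noise over triplicate slides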
# Sequence of E3 ubiquitin-protein ligase XIAP (Homo sapiens) (P98170 whole entry, looked up): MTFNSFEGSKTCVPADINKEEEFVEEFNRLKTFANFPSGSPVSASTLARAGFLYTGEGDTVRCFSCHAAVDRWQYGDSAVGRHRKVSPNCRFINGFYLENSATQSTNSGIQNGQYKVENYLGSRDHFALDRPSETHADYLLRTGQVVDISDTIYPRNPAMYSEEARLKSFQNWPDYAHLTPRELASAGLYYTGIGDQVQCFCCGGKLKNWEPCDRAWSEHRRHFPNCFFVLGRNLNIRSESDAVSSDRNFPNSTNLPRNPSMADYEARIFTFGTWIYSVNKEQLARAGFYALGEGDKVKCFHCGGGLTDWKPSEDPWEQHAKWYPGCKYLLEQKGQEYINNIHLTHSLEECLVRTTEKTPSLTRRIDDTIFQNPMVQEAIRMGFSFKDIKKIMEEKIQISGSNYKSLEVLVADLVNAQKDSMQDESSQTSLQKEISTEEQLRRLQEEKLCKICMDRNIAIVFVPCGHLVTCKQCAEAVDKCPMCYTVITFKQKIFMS
Structure (SMILES),z-score [1],z-score [2],z-score [3],z-score [4],z-score [5],z-score [6],z-score [7],z-score [8],z-score [9],z-score [10],z-score [11],z-score [12],z-score [13],composite z-score [14],z-score [15],z-score [16],z-score [17],z-score [18],z-score [19],composite z-score [20]
O=C1CCCC=C1C(CCc1ccccc1)OC(=O)c1ccc(Br)cc1 (stereo not given),-0.281,0.893,-0.318,-3.42,-2.69,-0.158,-1.15 (inactive),-0.619,-0.127,-0.251 (inactive),-0.0575,-0.744 (inactive),-0.688 (inactive),-1.19 (inactive),1.18 (inactive),-0.0079 (inactive),-0.147 (inactive),-0.247 (inactive),0.504,0.289
CCOC(=O)[C@H](CC(C)C)NC(=O)CCC1CC(OC(=O)NCc2cccc3ccccc23)CC2(CCCC(COC(=O)NCCOc3ccccc3)O2)O1 (stereo not given in full),2.15,0.519,0.335,-1.32,-0.273,1,0.661 (inactive),-0.763,-0.985,1.33 (inactive),0.329,-0.895 (inactive),0.572 (inactive),-0.785 (inactive),-0.127 (inactive),-0.879 (inactive),0.0446 (inactive),0.253 (inactive),1.57,-0.142
C#CCCCON=C1C[C@@H](O)[C@@H](O)[C@@H]2[C@@H]3C(=O)N(CC)C(=O)[C@@H]3CC[C@@H]12,-0.36,-0.843,0.075,0.0133,0.338,-0.836,-1.26 (inactive),-0.0744,-0.312,-0.526 (inactive),-0.245,0.961 (inactive),-0.529 (inactive),-0.367 (inactive),0.07 (inactive),0.375 (inactive),0.0322 (inactive),-0.569 (inactive),-0.244,-0.0473
COc1ccc(COC(=O)NN=C2C[C@@H](O)[C@@H](O)[C@@H]3[C@@H]4C(=O)N(Cc5ccccc5)C(=O)[C@@H]4CC[C@H]23)cc1,0.203,0.649,-0.462,0.451,-1.27,0.646,-0.585 (inactive),0.365,-0.592,1.03 (inactive),1.35,0.3 (inactive),1.28 (inactive),-0.307 (inactive),0.07 (inactive),-0.629 (inactive),0.426 (inactive),-0.463 (inactive),0.635,0.152
COC(=O)[C@@H]1CC[C@H](C)[C@@H](c2ccc(C)cc2)N1C(=O)c1ccc(C=NO[C@H](C)c2cn([C@H](CO)Cc3ccccc3)nn2)cc1,0.354,0.747,-1.31,0.005,-2.98,-0.701,-1.55 (inactive),-0.041,0.697,-0.0166 (inactive),-1.32,0.0789 (inactive),0.534 (inactive),0.271 (inactive),-0.598 (inactive),0.59 (inactive),-1.28 (inactive),-1.03 (inactive),0.641,-0.102
CCCNC(=O)OC[C@H]1O[C@H](CCON=C(C)C)C=C[C@@H]1Oc1ccc(OC)cc1,0.171,0.008,-0.0737,-0.39,0.0566,-1.57,-1.43 (inactive),0.255,0.276,0.095 (inactive),-0.131,-2.44 (inactive),-0.112 (inactive),-0.411 (inactive),0.736 (inactive),-0.0159 (inactive),0.675 (inactive),-1.4 (inactive),-0.331,-0.0859
C[C@@H]1CC[C@H]2C(=O)O[C@@H](Cc3ccccc3)CN2[C@H]1c1ccc(Br)cc1,0.442,0.185,0.828,-0.591,-0.323,-0.225,0.276 (inactive),0.231,0.697,0.539 (inactive),0.603,-1.06 (inactive),0.656 (inactive),0.245 (inactive),-0.491 (inactive),0.37 (inactive),-0.402 (inactive),-0.161 (inactive),0.0066,0.0871
CCCNC(=O)OC[C@H]1O[C@H](CCON=Cc2ccc(C(=O)N3[C@H](c4ccc(C)cc4)[C@@H](C)CC[C@H]3C(=O)OC)cc2)C=C[C@@H]1Oc1ccc(OC)cc1,-0.167,0.885,-0.0578,-0.164,-0.581,2.75,-3.26 (inactive),0.694,0.235,-0.471 (inactive),-0.73,1.85 (inactive),-0.686 (inactive),0.415 (inactive),0.511 (inactive),0.729 (inactive),0.567 (inactive),0.353 (inactive),-0.203,0.0623
COC(=O)C=CCCc1coc(C=CCNC(=O)OC)n1,-0.538,0.868,-0.586,0.585,-2.19,0.0672,-0.944 (inactive),0.073,0.681,-1.18 (inactive),-0.658,-1.07 (inactive),0.0455 (inactive),0.979 (inactive),-0.27 (inactive),0.237 (inactive),-1 (inactive),-0.542 (inactive),-0.102,0.249
CC(C)=CCCC(C)=CCON=C1C[C@@H](O)[C@@H](O)[C@@H]2[C@@H]3C(=O)N(Cc4ccccc4)C(=O)[C@@H]3CC[C@H]12,-0.424,0.753,-0.908,-0.13,-1.41,1.66,-0.468 (inactive),0.394,-0.0142,0.539 (inactive),1.17,-2.99 (inactive),1.14 (inactive),-0.88 (inactive),0.507 (inactive),-1.28 (inactive),-0.366 (inactive),0.167 (inactive),0.369,-0.177
COC(=O)CC=C[C@@H](C)[C@@H](C=NO[C@@H](C)c1cn([C@H](CO)Cc2ccccc2)nn1)NS(=O)(=O)c1ccc(C)cc1,0.788,0.521,1.35,0.56,0.593,-1.24,0.153 (inactive),-0.249,-0.648,-0.685 (inactive),-1.21,-0.913 (inactive),-0.412 (inactive),-1.16 (inactive),-1.54 (inactive),-2.06 (inactive),0.196 (inactive),0.364 (inactive),-0.808,-0.349
CCC1=NOC(CCC2CC(OC(=O)NCc3cccc4c3OCO4)CC3(CCCC(COC(=O)NCCc4ccccc4OC)O3)O2)C1 (stereo not given),-1.02,0.405,-2.26,-3.6,-3.84,0.559,-0.197 (inactive),-0.77,-2.17,0.492 (inactive),-0.211,-0.101 (inactive),0.0125 (inactive),-0.104 (inactive),1.43 (inactive),-0.509 (inactive),1.13 (inactive),0.918 (inactive),0.718,-0.294
C=CC[C@@H]1C=C[C@H](ON=C2[C@H]3CCn4c(=O)n(-c5ccccc5)c(=O)n4[C@H]3[C@H](O)[C@@H]3O[C@H]23)[C@@H](CO)O1,-0.547,-0.203,-0.683,-1.21,-0.997,-0.568,-1.65 (inactive),-0.172,0.0203,-0.674 (inactive),-0.684,0.695 (inactive),-0.646 (inactive),0.329 (inactive),0.675 (inactive),0.779 (inactive),0.207 (inactive),-0.104 (inactive),-0.331,-0.0663
CO[C@@H]1COC(=O)CC=C[C@@H](C)[C@H](OC)COC(=O)[C@@H](C)COC(=O)CC=C[C@H]1C,0.865,-0.159,1.48,0.397,-0.802,1.11,-0.661 (inactive),0.338,0.253,0.134 (inactive),0.225,-0.621 (inactive),0.586 (inactive),0.577 (inactive),-0.225 (inactive),0.401 (inactive),0.666 (inactive),0.733 (inactive),0.151,-0.0264
CCOC(=O)[C@H](Cc1ccccc1)NC(=O)CCC1CC(OC(=O)NCCc2ccc(F)cc2)CC2(CCCC(COC(=O)NCc3ccccc3)O2)O1 (stereo not given in full),0.199,-0.765,-0.12,0.399,-0.816,0.968,0.509 (inactive),-0.191,-0.266,0.56 (inactive),0.567,-0.298 (inactive),0.159 (inactive),-0.447 (inactive),0.013 (inactive),0.694 (inactive),0.321 (inactive),-0.158 (inactive),-0.0066,-0.0525
COC(=O)[C@H](C)NC(=O)CCC1CC(OC(=O)NCc2ccc3c(c2)OCO3)CC2(CCCC(COC(=O)NCC(c3ccccc3)c3ccccc3)O2)O1 (stereo not given in full),-0.641,0.155,-2.9,-3.53,-3.99,-1.01,-0.013 (inactive),-0.0228,-0.794,1.76 (inactive),0.0245,-1.23 (inactive),0.177 (inactive),-2.67 (inactive),-0.895 (inactive),0.0477 (inactive),-0.341 (inactive),0.532 (inactive),-0.0511,-0.0734
CC(=O)OC[C@H]1O[C@H](C#Cc2ccccc2)C=C[C@@H]1OC(C)=O,-0.188,0.0552,-0.136,-3.51,-3.71,-1.65,0.458 (inactive),-1.04,-2.48,-0.713 (inactive),-0.153,-2.26 (inactive),-5.37 (inactive),-0.0765 (inactive),-0.339 (inactive),-0.14 (inactive),0.731 (inactive),0.414 (inactive),-2.61,-0.13
O=C1C[C@@H](O)[C@@H](O)[C@@H]2[C@@H]3C(=O)N(C[C@@H]4CCCO4)C(=O)[C@@H]3CC[C@@H]12,0.708,-0.378,1.12,0.107,-1.06,1.29,-0.248 (inactive),-0.407,0.345,-0.582 (inactive),-0.429,0.0532 (inactive),-0.272 (inactive),0.204 (inactive),0.565 (inactive),-0.129 (inactive),0.469 (inactive),0.582 (inactive),-0.12,-0.0989
